Experimental data taken from PubChem BioAssay (NCATS).
Inconclusive results are not listed. Active and inactive are the calls of the source. Calls come from the whole dose curve; as a rule, active = well fitted inhibition curve with a large enough effect; inconclusive = small, poorly fitted or top-dose-only effect; inactive = flat fitted curve, though single readings scatter. Where a SMILES comes first, the peptide text is derived from it. Bridges are numbered along the chain shown (N, C = ends). [ ]: non-standard residue; d: D form. hArg = N=C(N)NCCCC[C@H](N)C(=O)O; Mpa = O=C(O)CCS

Experiments:
PC49 = assay: qHTS profiling for inhibitors of Plasmodium falciparum proliferation (AID 504749);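 note: 0% = DMSO vehicle and full inhibition = artemisinin control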; details: P. falciparum in erythrocytes, SYBR Green DNA, 72 h; series mostly up to 28.7 µM
Method in brief: (§1)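 SYBR Green fluorescence of parasite DNA, read after lysis and overnight dark incubation, measured growth over 72 h in erythrocyte culture at 0.3% parasitemia and 2.5% hematocrit. Data normalised to DMSO and 0.29 uM artemisinin, with plate-drift correction.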

SC27B = assay: as above; details: P. falciparum in erythrocytes, SYBR Green DNA, 72 h; series mostly up to 28.7 µM
Method in brief: as §1

TAB109 = assay: as above; details: P. falciparum in erythrocytes, SYBR Green DNA, 72 h; series mostly up to 28.7 µM
Method in brief: as §1

TAB113 = assay: as above; details: P. falciparum in erythrocytes, SYBR Green DNA, 72 h; series mostly up to 28.7 µM
Method in brief: as §1

TAB165 = assay: as above; details: P. falciparum in erythrocytes, SYBR Green DNA, 72 h; series mostly up to 28.7 µM
Method in brief: as §1

W2 = assay: as above; details: P. falciparum in erythrocytes, SYBR Green DNA, 72 h; series mostly up to 28.7 µM
Method in brief: as §1

CRL-7250 = normal cell line; assay: Cytotoxic Profiling of Annotated Libraries Using Quantitative High-Throughput Screening (AID 1296008); details: Five cell lines viability, CellTiter-Glo ATP luminescence, 48-72 h; active compounds read low; for max response: % is set by controls: 0 for no effect and ±100 for the full control effect
Method in brief: (§2)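 Cytotoxicity was measured as CellTiter-Glo ATP luminescence, read after 10 min at room temperature. Compound treatment of the cells lasted 48 or 72 hr at 37 degrees Celsius in a qHTS format.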

HEK293 = assay: as above; details: Five cell lines viability, CellTiter-Glo ATP luminescence, 48-72 h; active compounds read low
Method in brief: as §2

HaCat = assay: as above; details: Five cell lines viability, CellTiter-Glo ATP luminescence, 48-72 h; active compounds read low
Method in brief: as §2

KB-3-1 = assay: as above; details: Five cell lines viability, CellTiter-Glo ATP luminescence, 48-72 h, active compounds read low
Method in brief: as §2
Note: nearly all actives have a fitted effect of over 60% in size.

NC(=O)[C@@H]1CSSCCC(=O)N[C@@H](CCCCN=C(N)N)C(=O)NCC(=O)N[C@@H](CC(=O)O)C(=O)N[C@@H](Cc2c[nH]c3ccccc23)C(=O)N2CCC[C@H]2C(=O)N1 ([Mpa][hArg]GDWPC-NH2; disulfide 1-7)
inactive: Potency (PC49) | Potency (SC27B) | Potency (TAB109) | Potency (TAB113) | Potency (TAB165) | Potency (W2) | outcome (CRL-7250) | max response (HEK293) -7.03% | outcome (HaCat)

Cc1cc(C)nc(NS(=O)(=O)c2ccc(N)cc2)n1
inactive: Potency (PC49) | Potency (SC27B) | Potency (TAB109) | Potency (TAB113) | Potency (TAB165) | Potency (W2) | max response (CRL-7250) -8.07% | max response (HEK293) 3.16% | max response (HaCat) 3.39%

Nc1ncnc2c1ncn2[C@@H]1O[C@H](COP(=O)(O)O)[C@@H](O)[C@H]1O
inactive: Potency (SC27B) | Potency (TAB109) | Potency (TAB113) | Potency (TAB165) | Potency (W2) | outcome (CRL-7250) | outcome (HEK293) | outcome (HaCat) | max response (KB-3-1) -9.67%

CCOC(=O)[C@H](CCc1ccccc1)N[C@@H](C)C(=O)N1CCC[C@H]1C(=O)O
inactive: Potency (PC49) | Potency (SC27B) | Potency (TAB109) | Potency (TAB113) | Potency (TAB165) | Potency (W2) | max response (CRL-7250) 2.02% | max response (HEK293) -1.68% | outcome (HaCat)

CCCCCC(N)=O
inactive: Potency (PC49) | Potency (SC27B) | Potency (TAB109) | Potency (TAB113) | Potency (TAB165) | Potency (W2) | outcome (CRL-7250) | max response (HEK293) -2.09% | outcome (HaCat)

Cc1cc(C)c(NC(=O)CN(CC(=O)O)CC(=O)O)c(C)c1Br
inactive: Potency (PC49) | Potency (W2) | max response (CRL-7250) -2.84% | max response (HEK293) -7.54% | outcome (HaCat)

CC(=O)NS(=O)(=O)c1ccc(N)cc1
inactive: Potency (PC49) | Potency (SC27B) | Potency (TAB109) | Potency (TAB113) | Potency (TAB165) | Potency (W2) | max response (CRL-7250) -3.19% | max response (HEK293) -5.52% | outcome (HaCat)

Cc1cccc(C)c1NC(=O)CC12CCCN1CCC2
inactive: Potency (PC49) | Potency (SC27B) | Potency (TAB109) | Potency (TAB113) | Potency (TAB165) | max response (CRL-7250) 2.63% | outcome (HEK293) | max response (HaCat) -12.5%

CC(=O)OC[C@H]1O[C@@](COC(C)=O)(O[C@H]2O[C@H](COC(C)=O)[C@@H](OC(C)=O)[C@H](OC(C)=O)[C@H]2OC(C)=O)[C@@H](OC(C)=O)[C@@H]1OC(C)=O
inactive: Potency (PC49) | Potency (W2) | max response (CRL-7250) 4.32% | max response (HEK293) -4.41% | outcome (HaCat) | max response (KB-3-1) 2.32%

NC(=O)CC[C@@H](N)C(=O)O
inactive: Potency (PC49) | Potency (SC27B) | Potency (TAB109) | Potency (TAB113) | Potency (TAB165) | Potency (W2) | max response (CRL-7250) -0.379% | max response (HEK293) -7.81% | max response (HaCat) -14.8%

NC(N)=NCCN1CCCCCCC1
inactive: Potency (PC49) | Potency (SC27B) | Potency (TAB109) | Potency (TAB113) | Potency (TAB165) | Potency (W2) | max response (CRL-7250) -19.7% | max response (HEK293) 0.733% | outcome (HaCat)

CCOC(N)=O
inactive: Potency (PC49) | Potency (SC27B) | Potency (TAB109) | Potency (TAB113) | Potency (TAB165) | Potency (W2) | max response (CRL-7250) 1.79% | max response (HEK293) -1.46% | max response (HaCat) -12.1%

O=C(O)CCCc1ccccc1
inactive: Potency (PC49) | Potency (SC27B) | Potency (TAB109) | Potency (TAB113) | Potency (TAB165) | Potency (W2) | max response (CRL-7250) 1.18% | outcome (HEK293) | max response (HaCat) 2.59%

O=C(O)CCC(=O)O
inactive: Potency (PC49) | Potency (SC27B) | Potency (TAB109) | Potency (TAB113) | Potency (TAB165) | Potency (W2) | max response (CRL-7250) 3.26% | max response (HEK293) 3.09% | outcome (HaCat)

CCCNC(C)(C)COC(=O)c1ccccc1
inactive: Potency (PC49) | Potency (SC27B) | Potency (TAB109) | Potency (TAB113) | Potency (TAB165) | max response (CRL-7250) -0.75% | max response (HEK293) 3.12% | outcome (HaCat)

CCN(CC)C(=O)c1cccc(C)c1
inactive: Potency (PC49) | Potency (SC27B) | Potency (TAB109) | Potency (TAB113) | Potency (TAB165) | Potency (W2) | outcome (CRL-7250) | max response (HEK293) 0.224% | outcome (HaCat)

O=c1[nH]c2cc(C(F)(F)F)c(N3CCOCC3)cc2n(CP(=O)(O)O)c1=O
inactive: Potency (PC49) | Potency (SC27B) | Potency (TAB109) | Potency (TAB113) | Potency (TAB165) | Potency (W2) | outcome (CRL-7250) | max response (HEK293) 2.88% | max response (HaCat) 2.4%

Cc1[nH]c(C)c(Cl)c(=O)c1Cl
inactive: Potency (PC49) | Potency (SC27B) | Potency (TAB109) | Potency (TAB113) | outcome (CRL-7250) | max response (HEK293) -10% | max response (HaCat) -2.26%

O=C(c1ccccc1)C(O)c1ccccc1 (centres undefined)
inactive: Potency (SC27B) | Potency (TAB109) | Potency (TAB113) | Potency (TAB165) | max response (CRL-7250) -6.36% | max response (HEK293) -4.36% | max response (HaCat) -0.758% | max response (KB-3-1) -15.7%
